ALR H2O2 inh: blocks human ALR sulfhydryl oxidase activity. purified ALR, DTT oxidation, H2O2 HRP-luminol luminescence. actives 3.8% (n = 290,000). inhibition, % (test concentration not listed). P55789;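 active = mean replicate inhibition above about 79%, with every replicate also reaching it, limit read from the data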
A3A deaminase: blocks human APOBEC3A ssDNA deamination; P31941; recombinant A3A, FAM/TAMRA ssDNA deamination fluorescence; inhibition, % at 20 µM; actives 0.41% (n = 330,000); AID 493011;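 active = at least 40% inhibition at 20 µM here, with at most 30% in a related deaminase screen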
PHOSPHO1 inh: blocks human PHOSPHO1 phosphatase activity; Q8TCT1; recombinant PHOSPHO1, absorbance phosphatase assay; inhibition, % at 13.3 µM; actives 1.1% (n = 290,000); in the data active = inhibition above about 60%
Target sequence (Q8TCT1 whole entry, looked up): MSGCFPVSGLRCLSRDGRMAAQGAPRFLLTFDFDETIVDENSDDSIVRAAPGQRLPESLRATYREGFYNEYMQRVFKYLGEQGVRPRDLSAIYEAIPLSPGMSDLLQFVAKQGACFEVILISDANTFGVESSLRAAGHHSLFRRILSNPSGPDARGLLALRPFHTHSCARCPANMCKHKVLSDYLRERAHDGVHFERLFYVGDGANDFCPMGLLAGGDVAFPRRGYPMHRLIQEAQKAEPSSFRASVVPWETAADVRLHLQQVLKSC
aDG glyco act: increases alpha dystroglycan glycosylation; AID 624168; Pro5-aDG cells, alpha-DG glycosylation AlphaScreen (IIH6); 0% Pro5, 100% B10-LARGE cell signal; actives 0.22% (n = 360,000); activation, % at 10 µM;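 active = activation of at least 8% versus controls, or a plate z-score of at least 8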;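 note: Pro5 are CHO cells carrying HIG-tagged alpha-DG that lacks glycosylation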
rCAG RNA binder: molecules binding r(CAG) RNA repeats; r(CAG) RNA repeat, TO-PRO-1 dye displacement fluorescence; inhibition, % at 3 µM; AID 651821; actives 1.3% (n = 370,000);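 active = inhibition above the plate cutoff, the mean of all test compounds on that plate plus 3 SD, cut at about 35% in these data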;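 note: higher means more dye released from RNA so lower well fluorescence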
APOBEC3G inh: APOBEC3G (human) deaminase inhibition; inhibition, % at 20 µM; recombinant A3G, ssDNA deamination FAM/TAMRA fluorescence; actives 0.28% (n = 330,000);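 active = inhibition of at least 40% at 20 µM, with no more than 30% in the related APOBEC3A deaminase screen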
Target sequence (Q9HC16 whole entry, looked up): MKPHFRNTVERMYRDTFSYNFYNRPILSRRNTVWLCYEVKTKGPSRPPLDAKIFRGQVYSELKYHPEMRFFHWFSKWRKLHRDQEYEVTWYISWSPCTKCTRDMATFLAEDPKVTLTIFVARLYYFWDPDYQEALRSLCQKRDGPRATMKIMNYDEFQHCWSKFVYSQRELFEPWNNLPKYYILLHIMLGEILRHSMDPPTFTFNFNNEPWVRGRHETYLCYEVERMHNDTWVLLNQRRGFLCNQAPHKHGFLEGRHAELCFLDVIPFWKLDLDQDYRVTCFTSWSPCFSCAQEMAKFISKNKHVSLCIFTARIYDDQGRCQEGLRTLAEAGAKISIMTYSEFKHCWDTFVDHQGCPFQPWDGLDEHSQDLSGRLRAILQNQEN
Hits are given with their value; – = inactive; · = no result shown. This is a sample that favours compounds with a hit; in the whole collection about 5.4% have one here.

SMILES | ALR H2O2 inh | A3A deaminase | PHOSPHO1 inh | aDG glyco act | rCAG RNA binder | APOBEC3G inh
Cc1cccc(/C=N/Nc2cc(N3CCOCC3)nc(N3CCOCC3)n2)c1 | – | – | – | – | – | –
O=c1c2cc3c(cc2[nH]c(=S)n1Cc1ccco1)OCO3 | – | – | 78 | – | – | –
CCOC(=O)Cc1nn2c(=O)cc(C)nc2s1 | 93 | – | – | – | – | –
CCc1cc(-c2n[nH]c(=S)n2C(C)c2ccccc2)cs1 (configuration not stated) | 94.1 | – | – | – | – | –
COc1ccc(-n2c(SC/C=C/c3ccccc3)nnc2-c2cccs2)cc1 | · | · | · | · | – | ·
COc1cc(NC(=O)NC2CCCCN(Cc3ccc(Cl)cc3)C2=O)cc(OC)c1 (configuration not stated) | · | · | · | · | – | ·
CCOC(=O)[C@]12CCCCC/C=C\1N(CCc1ccc(Cl)cc1)C(=O)[C@H]2CC(=O)N1CCCCC1 | · | · | · | · | – | ·
COc1ccc(OCC(=O)NNC(=O)C(=O)Nc2ccccc2)cc1 | – | – | · | – | – | –
Cc1ccc(C(=O)N2CCN=C2SCc2ccc([N+](=O)[O-])cc2)cc1C | 99 | – | – | – | – | –
CCN(Cc1cn(Cc2ccccc2)nn1)S(=O)(=O)c1ccc(F)cc1Br | · | · | · | · | – | ·
CCNC(=S)NNC(=O)c1nn(C)c(C)c1Cl | – | – | – | – | – | –
O=C(Cc1c(C(=O)O)[nH]c2ccccc12)NCCN1CCN(c2cccc(Cl)c2)CC1 | 88 | – | – | – | – | –
CCCCCNC(=O)CC1Nc2c3ccccc3nc(=S)n2C1=O (configuration not stated) | – | – | 65 | – | – | –
COc1cc(C(=O)O)c2c(c1C)OC(=O)c1c(C)cc(O)c(C=O)c1O2 | 98.6 | – | · | – | – | –
CCS(=O)(=O)N1CCCC(C(=O)NCCN(C)Cc2ccccc2)C1 (configuration not stated) | – | – | – | – | – | –
Cc1cc(C(=O)CSc2n[nH]c(N)n2)c(C)n1-c1cc(F)ccc1F | – | – | – | – | – | –
COC(=O)c1ccc(C(=O)OC)c(NC(=O)CSc2cccc[n+]2[O-])c1 | – | – | 87 | – | – | –
O=C(Nc1nccs1)C1(C(=O)C2CC2)CC(c2ccccn2)=NO1 (configuration not stated) | · | · | · | · | – | ·
OC(c1ccccc1)C1(c2ccccc2)CCN(Cc2ccccc2)CC1 (configuration not stated) | · | · | · | · | – | ·
Cc1csc(NC(=O)CSc2nnc(C)s2)n1 | – | – | – | – | – | –
COc1cc(-c2cc[n+](C)cc2)ccc1O | 99.0 | – | · | – | – | –
CCOC(=O)C1CCN(C(c2ccccn2)c2c(C)[nH]c3ccccc23)CC1 (configuration not stated) | – | – | – | – | – | –
CC(C)c1ccc(NC2CCCN(C(=O)c3cccc(N4CCNC4=O)c3)C2)cc1 (configuration not stated) | 94.8 | – | – | – | – | –
CCN1C[C@@H]2[C@@H]3C(=O)N(Cc4ccccc4)C(=O)[C@@H]3[C@](C)(C1=O)N2C(=O)c1ccc(Br)cc1 | · | · | · | – | – | ·
O=C(CSc1ccc2ccccc2c1)NCCc1ccc(O)c(O)c1 | 99 | – | – | – | – | –
SMILES | ALR H2O2 inh | A3A deaminase | PHOSPHO1 inh | aDG glyco act | rCAG RNA binder | APOBEC3G inh
Cc1ccc(C)c(NC(=S)NNC(=O)c2cc3c(s2)CCC(C)C3)c1 (configuration not stated) | – | – | – | – | – | –
O=C(NCC(c1ccco1)N1CCCCC1)C(c1ccccc1)c1ccccc1 (configuration not stated) | 94.0 | – | – | – | – | –
CCN(CC)CCNS(=O)(=O)c1ccc(OC)c(Br)c1 | – | – | 93 | – | – | –
CC1=C(C)CC2(SC1)C(=O)N(c1ccccc1)N=C2N (configuration not stated) | 93.9 | – | – | – | – | –
Nc1[nH]c(C(=O)c2ccccc2)c(-c2ccccc2C(F)(F)F)c1C(=O)NCc1cccc2ccccc12 | · | · | · | – | – | ·
COc1ccc(Cl)cc1-c1n[nH]c(=S)n1C | 89.3 | – | 84.8 | – | – | –
CCOC(=O)CSc1nnc(Cc2ccccc2)n1-c1cccc(Cl)c1 | – | – | – | – | · | –
Cc1cc(C)nc(NS(=O)(=O)c2ccc(NC(=O)Cc3ccccc3F)cc2)n1 | 99.0 | – | – | – | – | –
COC(=O)CNC(c1ccccc1)c1cc(Br)ccc1N (configuration not stated) | 99 | – | – | – | – | –
N#CC1=C2SCC(O)(c3ccccc3)N2C(=O)CC1c1ccccc1 (configuration not stated) | – | – | – | – | – | –
CC1=NN2C(=N)/C(=C\c3cc(C)n(Cc4ccccc4)c3C)C(=O)N=C2S1 | 97 | – | – | – | – | –
O=C(NC1CCCC1)[C@@H]1CCCN1C(=O)[C@@H](NC(=O)N1CCOCC1)c1ccccc1 | · | · | · | · | – | ·
Cn1cccc1/C=N/N1CCN(Cc2ccccc2Cl)CC1 | – | – | – | – | – | –
Cn1c(=O)c2c(ncn2CC(=O)N/N=C/c2ccco2)n(C)c1=O | – | – | – | – | – | –
CCCCC(=O)Nc1ccc2c(c1)nc1n2CCSC1 | 99 | – | – | – | – | –
O=C(Nc1nc(-c2ccccc2)cs1)c1ccccc1F | – | – | · | – | – | –
O=C(CSc1nnc(-c2ccccc2)n1-c1ccccc1)Nc1ccc(Oc2ccccc2)cc1 | · | · | · | · | – | ·
Oc1ccccc1/C=N/n1c(-c2ccccc2)n[nH]c1=S | 97.5 | – | – | – | – | –
COC(=O)c1ccc2nc(C)cc(Nc3ccc(N(C)C)cc3)c2c1 | 99 | – | – | – | – | –
Cc1sc2nc(CSCC(=O)Nc3ccc(C(=O)N(C)C)cc3)[nH]c(=O)c2c1C | 98.8 | – | · | – | – | –
CN(Cc1ccc(F)cc1)C(=O)c1cccc2c1C(=O)N(Cc1cccnc1)C2 | · | · | · | · | – | ·
CCCCCCCCN1C(=O)[C@@H](CC(=O)N2CCC(c3ccccc3)CC2)C[C@@]2(C(=O)OC)C1=C[C@H](C(C)C)O[C@@H]2C1CC1 | · | · | · | · | – | ·
COC(=O)[C@]12C[C@H](CC(=O)NCc3ccccc3)C(=O)N(CCC3=CCCCC3)C1=C[C@H](C1CCCC1)O[C@@H]2C | · | · | · | · | – | ·
Oc1ccc(NCc2cccs2)cc1 | 96 | – | – | – | – | –
CCN1CC(c2ccccc2)C(c2ccc(Cl)cc2)=N1 (configuration not stated) | 95.0 | – | – | – | – | –
SMILES | ALR H2O2 inh | A3A deaminase | PHOSPHO1 inh | aDG glyco act | rCAG RNA binder | APOBEC3G inh
COCCNC(=O)C1(C)CCN(Cc2ccc(C(C)C)cc2)C1 (configuration not stated) | · | · | · | – | – | ·
CC(=O)/C(=N\Nc1ccccc1)Sc1nncn1C | 98 | – | – | – | – | –
O=C(O)CCNc1cc(N2CCN(C(=O)c3ccco3)CC2)c2noc3c2c1C(=O)c1ccccc1-3 | – | – | – | – | 68 | –
CCN(CC)S(=O)(=O)c1cccc(C(=O)N/N=C(\C)c2ccc(O)cc2O)c1 | 86 | – | – | – | – | –
COP(=O)(O)[C@@H](CC(C)C)NC(=O)OCc1ccccc1 | · | · | · | · | – | ·
CCOc1ccccc1N=c1oc2cc(O)ccc2cc1C(=O)NCC1CCCO1 (configuration not stated) | 98 | – | – | – | – | –
CC(C)[C@H](N)C(=O)N[C@@H](Cc1ccccc1)C(=O)N1CCC2CCN(S(=O)(=O)c3ccccc3)CC21 (some centres not stated) | · | · | · | · | – | ·
Cc1nn(-c2nnc(C)c(=O)[nH]2)c(C)c1SCC(=O)Nc1ccc(C(C)C)cc1 | 98 | – | 62 | – | – | –
O=c1[nH][nH]c2cc(=O)n(-c3ccc(Cl)cc3)nc12 | – | – | – | – | 43 | –
Brc1csc(C=Nc2ccc3c(c2)OCCOCCOCCOCCO3)c1 | 100 | – | – | – | – | –
